Assay outcomes deposited in PubChem BioAssay by several laboratories.
Compounds with a hit are over-represented: about 4% of the library has one in this group of screens.
Mdm2 MdmX PPI = inhibitors of human Mdm2/MdmX interaction | inhibition, % at 8 µM | SaOS-2 split-luciferase Mdm2/MdmX complementation, luminescence | hit rate 3% among 330,000 | O15151+Q00987 | AID 485346;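 active = inhibition of at least 50% at 8 µM in the primary screen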
Target sequence (O15151 whole entry, looked up): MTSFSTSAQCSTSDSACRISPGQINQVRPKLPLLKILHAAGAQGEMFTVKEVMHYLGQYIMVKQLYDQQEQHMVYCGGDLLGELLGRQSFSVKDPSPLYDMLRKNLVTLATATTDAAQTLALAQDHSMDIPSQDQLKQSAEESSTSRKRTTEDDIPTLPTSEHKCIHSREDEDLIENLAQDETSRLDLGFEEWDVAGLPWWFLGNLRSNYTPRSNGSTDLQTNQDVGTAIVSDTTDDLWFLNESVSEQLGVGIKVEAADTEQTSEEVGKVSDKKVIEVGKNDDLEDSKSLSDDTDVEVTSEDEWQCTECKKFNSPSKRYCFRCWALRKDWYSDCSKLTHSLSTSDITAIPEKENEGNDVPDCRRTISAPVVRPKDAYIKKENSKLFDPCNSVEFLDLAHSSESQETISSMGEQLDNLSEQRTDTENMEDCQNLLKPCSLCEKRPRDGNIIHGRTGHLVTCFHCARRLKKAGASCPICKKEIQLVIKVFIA
Target sequence (Q00987 whole entry, looked up): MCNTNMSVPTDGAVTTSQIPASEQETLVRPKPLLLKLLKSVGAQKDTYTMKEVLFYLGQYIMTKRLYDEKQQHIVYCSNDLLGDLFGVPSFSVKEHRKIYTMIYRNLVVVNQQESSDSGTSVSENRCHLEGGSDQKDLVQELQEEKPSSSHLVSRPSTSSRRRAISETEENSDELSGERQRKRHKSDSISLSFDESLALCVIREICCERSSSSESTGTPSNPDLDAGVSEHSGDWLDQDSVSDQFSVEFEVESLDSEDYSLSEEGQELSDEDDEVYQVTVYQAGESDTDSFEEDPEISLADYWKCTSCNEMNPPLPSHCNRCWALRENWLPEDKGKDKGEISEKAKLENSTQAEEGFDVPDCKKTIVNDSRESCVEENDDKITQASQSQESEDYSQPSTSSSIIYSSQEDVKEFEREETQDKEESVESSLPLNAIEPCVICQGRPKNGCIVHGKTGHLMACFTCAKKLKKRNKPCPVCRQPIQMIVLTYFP
Beta apoptosis = beta cell apoptosis inhibition | INS-1E cytokine-induced death, ATP luminescence, 48 h; percent of positive-control rescue, neutral wells zero | protection from apoptosis, % (no concentration beside the values) | AID 435005 | hit rate 0.8% among 300,000;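 active = Every replicate reaches about 75%, or at least half do and their mean reaches it too, limit read from the data; inconclusive = At least half of replicates reach the limit but their mean does not; inactive = Under half of replicates reach the limit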;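 also: higher means more ATP so stronger rescue from cytokine killing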
697 NFkB inh = inhibitors of the PMA/ionomycin-induced NF-kB reporter in 697 B cells | 697 B-cell NF-kB luciferase reporter, 16 h | hit rate 0.33% among 330,000 | inhibition, % at 4 µM; in the data active = inhibition above about 35%
Jurkat NFkB inh = lowers PMA/ionomycin-induced NF-kB signal in Jurkat cells; PMA/ionomycin-induced NF-kB luciferase reporter, luminescence; inhibition, % at 4 µM; hit rate 0.53% among 330,000; in the data active = inhibition above about 50%
Gli-Sufu block = Gli-Sufu pathway antagonism; Sufu-KO-LIGHT fibroblasts, Gli luciferase reporter luminescence; inhibition, % at 5 µM; hit rate 0.74% among 340,000; AID 588413;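 active = inhibition above about 55%, limit read from the data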
Mdm2-MdmX conf = human Mdm2/MdmX binding inhibition, confirmed; shares compounds with Mdm2 MdmX PPI; luminescent assay; inhibition, % at 8 µM; hit rate 55% among 10,000; in the data active = inhibition above about 40%
FLuc counter = counter-screen for Mdm2/MdmX inhibitors: full-length luciferase | inhibition, % at 8 µM | shares compounds with Mdm2 MdmX PPI | hit rate 77% among 6,200 | SaOS-2 full-length luciferase counterscreen, luminescence;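 active = mean inhibition at 8 µM reaching about 37%, which flags the compound as non-specific, limit read from the data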;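 also: p53-null SaOS-2 cells with luciferase driven by a doxycycline-inducible promoter; compound on cells about two nights before reading with doxycycline added after day one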
Of the large screens only hits and unclear results are named; the others gave an inactive call (follow-up assays come after a bar, where shown).

N#Cc1c(N)nc(-c2ccccc2)nc1-c1ccccc1	Mdm2 MdmX PPI 56.2 | Mdm2-MdmX conf inactive
Cc1c(C(=O)Nc2ccc(F)cc2)oc2ccc(S(=O)(=O)N3CC(C)CC(C)C3)cc12 (centres undefined)	Mdm2 MdmX PPI 64 | Mdm2-MdmX conf inactive | FLuc counter 69
CCc1ccc(-c2nc(CN3CCC(C(=O)NCc4ccc(F)cc4)CC3)c(C)o2)cc1	Mdm2 MdmX PPI 58, Gli-Sufu block 93 | Mdm2-MdmX conf 42 | FLuc counter 67
CC(=O)NS(=O)(=O)c1ccc(NC(=O)NC2CCCCC2)cc1	none
Cc1cccc(NCc2ccc(O)c3ncccc23)c1C	Mdm2 MdmX PPI 74 | Mdm2-MdmX conf 73 | FLuc counter 42
O=C(NCc1ccccc1Cl)[C@@H]1CCCN1S(=O)(=O)c1ccc(Cl)cc1	none
CN(C)CCCNC(=O)/C(=C\c1ccc(-c2ccc(Br)cc2)o1)NC(=O)c1ccccc1	Mdm2 MdmX PPI 100.3 | Mdm2-MdmX conf 52.0 | FLuc counter inactive
CC(=O)Nc1ccc(-c2cc(NC(C)=O)n(-c3ccccc3)n2)cc1	none
O=C(/C=C/Nc1ccccc1F)c1ccc(Br)cc1	none (no result: Mdm2 MdmX PPI, 697 NFkB inh, Jurkat NFkB inh)
CSc1ncccc1C(=O)OCC(=O)NC1CCC(C)CC1 (centres undefined)	none
CCOc1cc(C2C(C#N)=C(N)OC(C)=C2C(C)=O)c(Br)c(Br)c1OC(C)C (centres undefined)	Mdm2 MdmX PPI 64 | Mdm2-MdmX conf 47 | FLuc counter 49
Cc1nc(/C(N)=N/OC(=O)c2c(-c3ccccc3Cl)noc2C)cs1	Mdm2 MdmX PPI 93.2 | Mdm2-MdmX conf 76.5 | FLuc counter 95.8
Cn1c(=O)c2c(nc(SCC(=O)c3cccs3)n2Cc2ccc(F)cc2)n(C)c1=O	none
O=C(CCCCCNc1nc(=S)[nH]c2ccccc12)NCc1ccccc1Cl	none (no result: Gli-Sufu block)
CCOc1ccccc1Nc1ccnc2cc(Cl)ccc12	none
COc1cc(NC(=O)c2ccno2)cc(C(=O)Nc2cccc(C(F)(F)F)c2)c1	none
NC(=S)N/N=C\c1c(OCc2ccccc2Cl)ccc2ccccc12	Mdm2 MdmX PPI 53 | Mdm2-MdmX conf inactive
CCCCC(=Nc1ccccc1OC)C1=C(O)CC(c2ccccc2)CC1=O (centres undefined)	none
CC(Oc1ccc(Br)cc1)C(=O)Nc1ccc(S(=O)(=O)N(C)C2CCN(C)CC2)cc1 (centres undefined)	Mdm2 MdmX PPI 59 | Mdm2-MdmX conf inactive | FLuc counter 76
COc1ccccc1N1CCN(C(=O)c2sc3ncnc(N4CCN(c5ccccn5)CC4)c3c2C)CC1	Mdm2 MdmX PPI 56.0 | Mdm2-MdmX conf 48.0 | FLuc counter 87.6
O=c1[nH]c(=O)n(Cc2ccccc2)c2nc(-c3ccco3)cc(C(F)(F)F)c12	Mdm2 MdmX PPI 53 | Mdm2-MdmX conf inactive
COc1cccc(-c2nnc(NC(=O)c3ccc(Cl)s3)o2)c1	Mdm2 MdmX PPI 60.9 (no result: Beta apoptosis) | Mdm2-MdmX conf inactive
CCn1c(SCC(=O)Nc2oc(-c3ccccc3)c(-c3ccccc3)c2C#N)nnc1-c1ccco1	none
COc1ccc(N2CC(O)=C(c3nc(-c4ccc(Cl)cc4)cs3)C2=N)cc1	Mdm2 MdmX PPI 53 | Mdm2-MdmX conf 42 | FLuc counter 63
COc1ccc(-c2cc(C)no2)cc1S(=O)(=O)NCC1CCN(Cc2cc(C)ccc2C)CC1	Mdm2 MdmX PPI 60.9 | Mdm2-MdmX conf inactive
Cc1ccc(Cl)cc1NC(=O)CC(O)(C(F)(F)F)C(F)(F)F	Mdm2 MdmX PPI 59.4 (no result: Beta apoptosis) | Mdm2-MdmX conf inactive
Brc1ccccc1-c1nnc2sc(-c3ccc4c(c3)OCCO4)nn12	Mdm2 MdmX PPI 51.0 | Mdm2-MdmX conf 62.4 | FLuc counter 61.0
Nc1nc(-c2ccc(Cl)cc2)nc(-c2ccc(Cl)cc2)n1	Mdm2 MdmX PPI 57.1 | Mdm2-MdmX conf 40.4 | FLuc counter 61.3
Nc1c(C(=O)CSc2nccn2-c2ccc(Cl)cc2)c(=O)[nH]c(=O)n1C1CC1	none
CCOC(=O)c1c(NC(=O)C2=C(C)NC(=S)NC2c2ccc(CC)cc2)sc(C)c1C (centres undefined)	Mdm2 MdmX PPI 64 (no result: Gli-Sufu block) | Mdm2-MdmX conf inactive
Cc1cccc(-c2nnc(-c3ccc4ccccc4c3)o2)c1	none (no result: Mdm2 MdmX PPI, Beta apoptosis, 697 NFkB inh, Jurkat NFkB inh)
CNc1nc(N)c([N+](=O)[O-])c(Nc2ccccc2OC)n1	Mdm2 MdmX PPI 65 (no result: Beta apoptosis) | Mdm2-MdmX conf inactive | FLuc counter 71
Brc1ccc(-c2ccc(/C=N/Nc3nncc(-c4ccccc4)n3)o2)cc1	none
Cc1cnn(-c2cc(N/N=C/c3ccccc3F)ncn2)c1	Mdm2 MdmX PPI 64 | Mdm2-MdmX conf inactive
O=S(=O)(c1cnc(Cl)c(Cl)c1)N1CCc2ccccc21	none
COc1cc2nc(Nc3ccc(C)c(Cl)c3)nc(N)c2cc1OC	Mdm2 MdmX PPI 93 | Mdm2-MdmX conf 66 | FLuc counter 88
CCc1ccc(-c2cc(C)no2)cc1S(=O)(=O)N1CCN(c2ccccn2)CC1	none
CCN(CC)S(=O)(=O)c1cc(NC(=O)CSc2nc3c(cc2C#N)C(=O)CC(C)(C)C3)ccc1C	Mdm2 MdmX PPI 67 | Mdm2-MdmX conf 63 | FLuc counter 45
CCOC(=O)C1=C(COC(=O)/C=C/c2ccc([N+](=O)[O-])cc2)NC(=O)NC1C (centres undefined)	none
Cc1cnc(NC(=O)CCCc2nc3ccccc3s2)s1	Mdm2 MdmX PPI 90 | Mdm2-MdmX conf 59 | FLuc counter 54
Cc1cc(-c2nnc3sc(C4CCCCC4)nn23)n[nH]1	none
O=C(Nc1ccc2c(c1)CCCN2C(=O)c1ccco1)c1cc([N+](=O)[O-])ccc1Cl	Mdm2 MdmX PPI 82 | Mdm2-MdmX conf 82 | FLuc counter 68
O=C(CCCN1C(=O)/C(=C/c2ccccc2OC(F)F)SC1=S)Nc1cccnc1	Mdm2 MdmX PPI 85 | Mdm2-MdmX conf 59 | FLuc counter inactive
CCOc1ccc(NCc2cc3c(C(C)(C)C)nn(-c4ccccc4)c3[nH]c2=O)cc1	Mdm2 MdmX PPI 96 | Mdm2-MdmX conf inactive | FLuc counter 91
COc1cccc(-c2nc(-c3ccccc3)nc(N3CCN(C)CC3)c2C#N)c1	Mdm2 MdmX PPI 66 | Mdm2-MdmX conf 54 | FLuc counter 77
O=C(c1ccc(Cl)c(S(=O)(=O)N2CCOCC2)c1)N(c1ccccn1)C1CCCCC1	none
Cc1cccc2sc(NC(=O)c3cccc(S(=O)(=O)N4CCc5ccccc54)c3)nc12	none
CCc1ccc(-c2nc(CN3CCC(C(=O)NCCN(CC)c4ccccc4)CC3)c(C)o2)cc1	Mdm2 MdmX PPI 78 | Mdm2-MdmX conf 80 | FLuc counter 59
Nc1ccc(Cl)c(S(=O)(=O)Nc2ccc(Cl)cc2)c1	none
COc1ccc(OC)c(Nc2nc(NCCCN(C)C)nc(N)c2[N+](=O)[O-])c1	none
Cc1c(C(=O)NCCC2=CCCCC2)oc2ccc(S(=O)(=O)N3CCOCC3)cc12	Mdm2 MdmX PPI 54 | Mdm2-MdmX conf inactive
O=C1C(=O)N(C/C=C/c2ccccc2)c2ccccc21	none
CN1CCN(c2ccc(Cl)cc2NC(=O)/C=C/c2ccc(F)cc2)CC1	Mdm2 MdmX PPI 52 | Mdm2-MdmX conf inactive
